61 molecules from PubChem BioAssay AID729 (The Scripps Research Institute Molecular Screening Center, 2007) can be followed below.

Each structure is given as a SMILES string. In all, about 97,000 compounds went through this assay and about 450 (0.46%) were called active. The sample as a whole holds a higher share of actives than the screen did. Values without a mark were called inactive. Rule as the data show it: active = activation above about 16%; inactive = the rest.

Sphingosine 1-phosphate receptor 2 (Homo sapiens), sequence (O95136 whole entry, looked up): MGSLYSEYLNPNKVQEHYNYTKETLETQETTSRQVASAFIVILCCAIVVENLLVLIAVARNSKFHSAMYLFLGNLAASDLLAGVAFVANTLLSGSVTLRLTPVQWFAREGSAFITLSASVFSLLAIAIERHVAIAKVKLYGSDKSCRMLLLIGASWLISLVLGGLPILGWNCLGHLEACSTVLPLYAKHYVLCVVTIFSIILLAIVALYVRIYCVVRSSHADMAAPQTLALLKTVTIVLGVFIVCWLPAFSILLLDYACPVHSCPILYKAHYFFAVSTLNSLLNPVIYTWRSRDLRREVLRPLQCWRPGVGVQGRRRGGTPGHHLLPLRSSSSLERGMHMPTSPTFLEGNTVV

This experiment addresses Sphingosine 1-phosphate receptor 2 (Homo sapiens) (UniProt O95136). The experiment in a line: S1P2 receptor agonists, primary screen, cell-based (AID 729).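 Also: 0% = vehicle low control and 100% = maximal reference agonist.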 As to conditions: S1P2-expressing cell line, agonist reporter read-out; at 4.5 µM; stronger effect = higher value.
For `O=C(CN1CCSCC1)N/N=C/c1ccc(F)cc1F`, the activation is -0.59%.
Next, `CCOc1c(Cl)cc(/C=N/O)cc1OC`: -3.93%.
In the case of `CCOC(=O)c1sc(NC(=O)c2ccncc2)nc1C`, the activation was -5.01%.
For `COc1ccc(/C=N/Nc2nc3ccccc3c(=O)[nH]2)cc1`, the activation is -4.61%.
The value for `NC1=NC(=O)C2(COC(c3ccccc3Cl)OC2)S1` (stereo unspecified) was -5.49%; that for `Cc1nn(Cc2ccc(C(=O)N3N=C(C(F)F)CC3(O)C(F)F)cc2)c(C)c1[N+](=O)[O-]` (stereo unspecified) was -4.76%.
The value for `O=C(O)[C@@H]1CCCN1c1ncnc2sc3c(c12)CCC3` was -0.47%; that for `O=C(CN1CCN(S(=O)(=O)c2ccc3ccccc3c2)CC1)NC(=O)NC1CCCCC1` was -7.63%; that for `CNC(=O)c1csc(-c2ccccc2)n1` was -5.56%.
Next, `Cc1nn(CC(=O)Nc2nc3ccccc3s2)c(C)c1[N+](=O)[O-]`: -7.14%; `CC(C)n1c(-c2cccs2)nc2ccccc21`: -0.76%.
In the case of `COc1ccccc1CCNC(=O)c1cnccn1`, the activation is -1.07%.
Consider `CCC(C)n1c(-c2cc(OC)c(OC)c(OC)c2)nc2nc3ccccc3nc21` (stereo unspecified), for which the activation was 16.8% (active).
As to `Cc1ccc(S(=O)(=O)N2CCN(S(=O)(=O)N3CCOCC3)CC2)cc1`, the activation is -6.81%.
The value for `O=C(Cc1ncc(C(F)(F)F)cc1Cl)Nc1cccc(Br)c1` was -3.95%; that for `O=C(O)c1cc2ccccc2c(=O)s1` was -6.32%.
Next, `O=C(Nc1ccccc1Cl)N1CCN(c2ccc3nncn3n2)CC1`: -1.47%; `CN(C)CCCn1c(N)c(C#N)c2nc(C#N)c(C#N)nc21`: 12.8%.
Take `CC(CN1CCOCC1)c1ccccc1` (stereo unspecified): the activation was -0.64%.
On to `O=C(Cn1cnc2ccccc2c1=O)NCC1COc2ccccc2O1` (stereo unspecified), for which the activation was -3.16%.
Turning to `COc1ccc(C2C(C(C)=O)=C(O)C(=O)N2Cc2cccnc2)cc1` (stereo unspecified), the activation is -3.66%.
On to `CCOC(=O)C(C)Sc1nc2ccccc2c(=O)n1CC1CCCCC1` (stereo unspecified), for which the activation is 1.92%.
In the case of `CSCc1cc(N(C)C)nc(SCc2ccc(Cl)cc2Cl)n1`, the activation is -6.28%.
The value for `N#Cc1c(C(F)(F)F)cc(-c2ccccc2)nc1SCC(=O)N1CCOCC1` was -6.15%.
The value for `CN(C)S(=O)(=O)c1ccc(N2CCCC2)c(C(=O)NCc2ccccc2)c1` was -3.61%.
As for `C=CCn1c2ccccc2c2nnc(SC(CC)C(=O)Nc3nc(C)c(C(=O)OCC)s3)nc21` (stereo unspecified), the activation is 21.9% (active).
For the molecule `O=C(Nc1ccc(Br)c2cccnc12)c1ccc(Cn2cc([N+](=O)[O-])cn2)o1`, the activation was -1.75%.
Take `Cc1c(CCO)c(=O)[nH]n1C(=O)c1c(F)cccc1F`: the activation is -3.16%.
The value for `CCOC(=O)c1cnc(SCC(=O)Nc2ccccc2C(=O)OC)nc1N` was 1.96%.
For the molecule `O=C1CSC(c2cccc(F)c2)N1c1ccc(O)cc1` (stereo unspecified), the activation is -7.24%.
For `Cc1ccc(-c2csc(SCC(=O)Nc3cc(C)on3)n2)cc1`, the activation is -3.51%.
Next, `COc1ccc(-c2cc(C(=O)n3cnc4ccccc43)c3ccccc3n2)cc1`: -1.61%.
Regarding `C=C(C)Cn1c(N2CCN(CC)CC2)nc2c1c(=O)[nH]c(=O)n2C`, the activation was -3.08%.
`CCN(CC)c1nc(-c2ccccc2)cc(C(F)(F)F)c1C#N`: the activation was 23.9% (active).
The value for `CNc1nc(SC)nc(N(C#N)CC(=O)OC)n1` was -6.48%.
For the molecule `Cc1c(NC(=O)c2cc(-c3ccc(Cl)s3)nc3ccccc23)c(=O)n(-c2ccccc2)n1C`, the activation is -14.2%.
The value for `COc1ccccc1C(c1nnnn1C(C)(C)C)N1CCN(Cc2ccccc2)CC1` (stereo unspecified) was -7.69%.
Take `O=S(=O)(NCC1OCCc2ccccc21)c1ccccc1` (stereo unspecified): the activation was 0.09%.
On to `CCOC(=O)c1nnn(-c2nonc2-n2cccc2)c1CN1CCOCC1`, for which the activation is -2.91%.
Regarding `CCc1c(O)cc2n(c1=O)-c1ccccc1C2(C)C`, the activation is -1.15%.
The value for `COc1ccc(-c2nnc(SCc3cccnc3)o2)cc1` was -3.86%; that for `Cc1ccc(/C=N/NC(=O)C2=NNC(c3ccccc3)(c3ccccc3)C2)c(O)c1` was 2.35%; that for `CCOc1cc(C2C(C(=O)OC)=CN(C3CCCC3)C=C2C(=O)OC)cc(Br)c1O` was 7.13%.
Next, `Cc1ccc(N2CCN(C3=NC(=O)/C(=C\c4cccs4)S3)CC2)cc1`: -8.97%; `CC1CN(S(=O)(=O)c2ccccc2)C(C)CN1S(=O)(=O)c1ccccc1` (stereo unspecified): -2.5%; `Cc1cc(C)c2nc(NC(=O)c3ccc4c(c3)OCO4)sc2c1`: -8.01%.
On to `N#CCSc1nc2c(c(=O)n1Cc1ccccc1)C1(CCCC1)Cc1ccccc1-2`, for which the activation was -7.66%.
In the case of `Cc1nnc(SCCCn2c(N3CCCCC3)nc3c2c(=O)[nH]c(=O)n3C)s1`, the activation is -7%.
The value for `CCn1c(=N)c(S(=O)(=O)c2ccc(F)cc2)cc2c(=O)n3ccccc3nc21` was 34.3% (active); that for `Cc1sc(NC(=O)C2C3CCC(O3)C2C(=O)O)c(C(=O)OC(C)C)c1-c1ccc(Cl)cc1` (stereo unspecified) was -9.04%; that for `Cc1nc(C)c(C(=O)N(c2ccc(C)c(C)c2)C(C(=O)NCc2ccco2)c2ccccc2)s1` (stereo unspecified) was -5.57%.
Next, `COc1ccc(Cc2nnc(SCC(=O)c3cccc([N+](=O)[O-])c3)n2C)cc1`: -3.41%.
The value for `Cc1cc(C)n(-c2nc(O)cc(=O)[nH]2)n1` was -4.33%; that for `COc1cccc(N=c2oc3c(C)ncc(CO)c3cc2C(N)=O)c1` was -4.4%.
For `O=C1CCCC(O)=C1C=NCCc1ccccc1`, the activation is 84.1% (active).
The value for `Oc1ccccc1CNc1ncc(Br)cc1Br` was -9.29%; that for `Cc1cccc(C)c1NC1=NC(=S)N(c2ccc(N(C)C)cc2)C1(C)C` was -9.2%; that for `COc1ccc(SCc2noc(C(=O)NCC3CCCO3)c2C(=O)O)cc1` (stereo unspecified) was -7.32%.
The value for `CCOc1c2ccc(C(=O)NCc3ccc4c(c3)OCO4)cc2nn1C` was -2.43%; that for `O=C(Nc1ccn(Cc2ccccc2F)n1)c1ccc(COc2ccc(Cl)cc2Cl)o1` was -5.78%; that for `COc1cc(C(O)c2nc3ccccc3n2C)cc(OC)c1OC` (stereo unspecified) was -6.52%.
